Holding throughout (test): NCI-60 one-dose screen, 48 h (100 = growth as untreated, 0 = no growth, -100 = all killed)
Test [1] deals with NCI-H23 lung. The following applies: 10 µM unless noted.
The subject of test [2] is NCI-H226 lung. Conditions: 10 µM unless noted.
In test [3] the test system is NCI-H322M lung. The following applies: 10 µM unless noted.
For test [4], the system named is HOP-62 NSCLC. Conditions: 10 µM unless noted.
Test [5] has as its system NCI-H460 lung. The following applies: 10 µM unless noted.
Test [6] concerns HOP-92 NSCLC. The following applies: 10 µM.
For test [7], the system named is NCI-H522 lung. The following applies: 10 µM unless noted.
Test [8] relates to A549/ATCC NSCLC. Conditions: 10 µM unless noted.
The subject of test [9] is 786-0 renal. The following applies: 10 µM unless noted.
Test [10] deals with COLO 205 colon. Conditions: 10 µM unless noted.
Test [11] relates to DU-145 prostate. Conditions: 10 µM unless noted.
Test [12] relates to K-562 leukemia. Conditions: 10 µM unless noted.
For test [13], the system named is MALME-3M melanoma. The following applies: 10 µM unless noted.
Test [14] deals with RXF 393 renal. The following applies: 10 µM unless noted.
Test [15] has as its system SF-268 CNS. The following applies: 10 µM unless noted.
Test [16] deals with SF-295 CNS. The following applies: 10 µM unless noted.
Test [17] has as its system SF-539 CNS. The following applies: 10 µM unless noted.
Test [18] concerns UACC-257 melanoma. The following applies: 10 µM unless noted.
Test [19] has as its system M14 melanoma. Conditions: 10 µM unless noted.
The test system of test [20] is MDA-MB-231 breast. The following applies: 10 µM unless noted.

Values joined by “and” are separate entries in the source; they are usually repeats but may differ in a detail not shown here. Equal entries are not always repeated. About 83,000 compounds went through this panel and 20% of them were active in at least one assay; those are over-represented in the sample as a whole.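 Interpretation: 100, growth as untreated; towards 0, rising growth inhibition; 0, no net growth; 0 to -100, cell death. Compounds scoring below 10 were considered active.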 Values without a mark were called inactive. Active and inactive are the calls of the source.

In the case of `Oc1cc[c]([Hg][Cl])cc1`, the growth is 87.8% in test [1]; 113% in [2]; 93.4% in [3]; 123% in test [4]; 88.8% in [5]; 161% in test [6]. Further, the growth is -47% (active) in test [7]; 99.3% in [8]; 102% in test [9]; 130% in [10]; 94.3% in [11]; 60.2% in test [12]. For the same compound, the growth in [13] is 94.2%; in [14], 116%; in test [15], 95.4%; in [16], 113%; in [17], 121%; in [18], 99.6%. In addition, the growth in [19] was 91.1%.

Consider `CC[C@](O)(C(=O)O)c1cc2n(c(=O)c1CO)Cc1cc3ccccc3nc1-2`, for which the growth in test [1] is -22.8% (active); in test [2], -27.8% (active); in test [3], -5.59% (active); in test [4], 1.05% (active); in [5] it was -6.64% (active); in test [6], -39% (active). The growth in test [7] is -50.6% (active); in test [8], -5.92% (active); in [9] it was -21.9% (active); in test [10], -20.7% (active); in [11], -30.7% (active); in test [12], -27.9% (active). Further, the growth is -38.2% (active) in test [13]; 34.5% in test [20]; 9.87% (active) in test [14]; 8.53% (active) in test [15]; -13.2% (active) in [16]; -48.2% (active) in [17]. Besides, the results for the growth in test [18] and in test [19] were 0.116% (active) and -26.5% (active), respectively.

For the compound `CC1=C(CO)C2=C(C)C3(CC3)[C@@](C)(O)C(=O)C2=C1`, the growth in test [1] was -18.2% (active); in test [2] it was -28.6% (active); in test [3], -24.9% (active); in [4], -36% (active); in test [5], -1.95% (active); in test [7], -81.7% (active). In addition, the growth in test [8] is 2.23% (active); in test [9], -21.3% (active); in [10], -40.1% (active); in test [11], -20.1% (active); in test [12] it was 26.3%; in test [13], -87.5% (active). In addition, the growth is 4.5% (active) in test [20]; 8.42% (active) in test [14]; 4.48% (active) in test [15]; -8.22% (active) in test [16]; -62.8% (active) in test [17]; -1.44% (active) in [18]. Also, in test [19], the growth was -59.3% (active).

Turning to `CC[C@@]1(O)C[C@H](OC2CC(N(C)C)C(OC3CC(O)C(OC4CCC(=O)C(C)O4)C(C)O3)C(C)O2)c2c(cc3c(c2O)C(=O)c2c(O)ccc(O)c2C3=O)[C@H]1C(=O)OC` (stereo partly specified), the growth in [1] is -8.87% (active); in test [2], -55.7% (active); in test [3], -17.8% (active); in [4], 5.22% (active); in test [5], -14.4% (active); in test [7], -48.1% (active). For the same compound, the growth in test [8] is -10.6% (active); in test [9] it was 17.3%; in test [10], 11.1%; in test [11] it was 1.38% (active); in [12] it was 0.0817% (active); in [13] it was -12.2% (active). In addition, the growth in test [20] was 28.4%; in test [14], 12.6%; in [15], 22.7%; in [16], 8.52% (active); in test [17] it was -5.75% (active); in test [18], -30.9% (active). Further, the growth in test [19] was 3.55% (active).

Take `CO[C@H](/C(C)=C/C=C/C(C)=C/c1coc(C)n1)[C@H](C)[C@H]1C[C@@H](O)[C@@]2(C)O[C@H]2/C=C/[C@@H](C)[C@@H]2C[C@@H](CC(=O)O2)C[C@H]2O[C@@H]2C(=O)O1`: the growth in test [1] is 24.4%; in test [2], 34.8%; in [3] it was 42.9%; in test [4], 11.1%; in test [5], 8.2% (active); in test [7] it was -33.1% (active). The growth in test [8] is 42.9%; in test [9], 15.6%; in test [10], -28.7% (active); in test [11] it was -18.9% (active); in test [12] it was -31.6% (active); in test [13] it was 15.2%. Further, the growth in [20] is 25.9%; in [14] it was 13.7%; in test [15], 32.5%; in test [16], -13.3% (active); in test [17], -19.2% (active); in test [18], 19.1%. In test [19], the growth is -0.709% (active).

With `Oc1cccc2cccnc12`, the growth was 102% and 109% and 104% in [1]; 94.5% and 98.1% and 98.6% in test [2]; 104% and 111% and 95.5% in test [3]; 94.7% and 98.3% and 104% in [4]; 83.7% and 104% and 102% in test [5]; 89.1% in test [6]. The growth was 10.8% and 103% in [7]; 100% and 105% and 111% in [8]; 106% and 105% in test [9]; 65% and 105% and 102% in [10]; 82% and 108% and 111% in test [11]; 44.2% and 106% and 102% in test [12]. The growth in test [13] is 96.3% and 98.2%; in [20] it was 92.9% and 109% and 101%; in test [14] it was 95.7% and 104% and 112%; in test [15], 80% and 101%; in test [16], 99.7% and 108% and 115%; in test [17], 113% and 90.2%. Also, the growth was 80.1% and 98.6% and 111% in [18]; 76% and 102% and 94.3% in test [19].

The values are drawn from PubChem BioAssay (NCI).
